# Data published in publication PMC5540273 (PLoS ONE, 2017).
# System: EPHB6
# 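Note: kd values determined as follow-up on hits from a single-replicate KINOMEscan panel screen.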
row,Compound,Kd
1,C[C@@H]1CC[C@H](C(=O)NC2CCCCC2)CN1c1cc(-c2ccc3c(N)n[nH]c3c2)nc(N)n1 [GSK2291363],49 nM
2,COc1cc(Nc2nccc(N3CCC(NC(=O)C(C)c4ccc(Cl)cc4)C3)n2)cc(OC)c1OC (centres unmarked) [GSK1379757],100 nM
3,Nc1nccc2scc(-c3ccc4c(c3)CCN4C(=O)Cc3ccccc3)c12 [GSK2576924],340 nM
4,COc1cc(Nc2nccc(N3CCC(NC(=O)C4COc5ccccc5O4)C3)n2)cc(OC)c1OC (centres unmarked) [GSK1379761],110 nM
5,Cl.c1ccc(Cn2cnc3cc(Nc4ncnc5ccccc45)ccc32)cc1 [GW272142],510 nM
